Source: PubChem (National Center for Advancing Translational Sciences (NCATS))
TDP1 cell CPT: growth inhibition of DT40 Tdp1-/-;hTDP1 cells with camptothecin (screen for TDP1 inhibitors); chicken DT40 Tdp1-/-;hTDP1 cells + 20 nM CPT, ATP luminescence, 48 h; Potency, µM (highest dose often 46.2 µM), actives largely listed as inhibitors; actives 12% (n = 420,000); also: nearly all actives have a fitted effect of over 55% in size
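Chicken DT40 Tdp1-/- cells stably complemented with human TDP1 were seeded at 400 cells/well in medium containing 20 nM camptothecin, exposed to pin-transferred compounds, and grown at 37 °C for at least 48 hr. Viability was read as ATP luminescence.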
HT1080NT lethal: kills 2HG-producing HT-1080-NT fibrosarcoma cells; HT-1080-NT fibrosarcoma viability, CellTiter-Glo ATP luminescence, 48 h; Potency, µM (highest dose often 46.1 µM), usual class: cytotoxic; actives 1.6% (n = 360,000);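 also: NT is the 2HG producing partner of a matched IDH1 knockdown line; nearly all actives have a fitted effect of over 55% in size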
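Luminescent CellTiter-Glo readout after 48 hours of compound exposure at 37 degrees C defined viability of HT-1080-NT cells. Activity was normalized to DMSO wells and cell-free media wells; concentration-response curves were fitted and assigned curve classes.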
ELG1 repair inh: blocks ELG1-dependent DNA repair in HEK293T cells. HEK293T ELG1-luciferase reporter, luminescence, 16 h; DNA damage induced by 5-fluorouridine. Potency, µM (titrated, usually from 46.1 µM), hits mostly inhibitors. actives 2.3% (n = 330,000); also: nearly all actives have a fitted effect of over 55% in size
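DMSO vehicle served as the neutral condition. Each well held 2,000 cells given 5-fluorouridine plus compound; after 16 hr at 37 °C/5% CO2, ONE-Glo was added and luciferase measured 30 min later.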
TDP1 cell noCPT: qHTS for Inhibitors of human tyrosyl-DNA phosphodiesterase 1 (TDP1): qHTS in cells in absence of CPT | DT40 Tdp1-/- hTDP1 cells, no CPT, ATP luminescence, 48 h | Potency, µM (top dose mostly 46.2 µM), most hits filed as inhibitors | actives 15% (n = 420,000) | AID 686978, 2013; also: nearly all actives have a fitted effect of over 55% in size
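Compound effects on proliferation are scored in DT40 Tdp1-/-;hTDP1 cells in the absence of CPT. ATP levels (CellTiter-Glo luminescence) are recorded after a ≥48 hr, 37 °C incubation.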
IL1B secr inh: inhibitors of inflammasome signaling (IL-1 beta secretion). activity change, % at 57.5 µM. THP-1 LPS/ATP IL-1B secretion, AlphaLISA, 16 h; stronger effect = lower value. actives 4.7% (n = 360,000); in the data active = activity change below about -50%; inconclusive = mostly about -30% to -49%
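Secreted IL-1B measured by AlphaLISA bead assay after 16 h compound exposure of THP-1 cells; compounds (final up to 57.5 uM) added 1 h before LPS (250 ng/mL) and ATP (1.25 mM) stimulation; lower signal means less secretion.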
HT1080 IDH1KD tx: kills HT-1080 cells with IDH1 knockdown; actives 2% (n = 360,000); Potency, µM (highest dose often 46.1 µM), usual class: cytotoxic; HT-1080 IDH1 knockdown viability, ATP luminescence, 48 h
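HT-1080-IDH1KD cells (IDH1 knocked down), 750/well in RPMI with 5% FBS, treated with compound 48 h at 37 degrees C. Viability by CellTiter-Glo luminescence, normalised to DMSO and no-cell wells; concentration-response curves classed.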
Numbers stand for hits; 0 = inactive; ? = inconclusive; - = no result given; ! = a repeat was not active. Compounds with a hit are over-represented: about 19% of the library has one in this group of screens. Unless noted, calls follow the shape of the dose curve; as a rule, active = well fitted curve in the direction sought with a large enough effect; inconclusive = small, poorly fitted or top-dose-only effect, or another doubt; inactive = no such curve, though single readings can be large; an effect the other way counts as inactive or inconclusive.

SMILES | TDP1 cell CPT | HT1080NT lethal | ELG1 repair inh | TDP1 cell noCPT | IL1B secr inh | HT1080 IDH1KD tx
COc1ccc(C(=O)Nc2ccnn2C2CCN(C(=O)C3CCOC3)CC2)cc1 (stereo unspecified) | 0 | 0 | 0 | 0 | 0 | 0
Cc1c(NC(=O)CC2NC(=O)NC2=O)c(=O)n(-c2ccccc2)n1C (stereo unspecified) | - | - | 0 | - | - | -
COCCNC(=O)C1(C)CCCN(C(=O)c2cc(C)on2)C1 (stereo unspecified) | 0 | 0 | - | 0 | 0 | 0
Cc1ccc(S(=O)(=O)N2CCN(C(C)C(=O)NCC(C)c3ccccc3)CC2)cc1 (stereo unspecified) | ? | 0 | ? | 23µM | 0 | 0
CC(C)NC(=S)N/N=C/c1ccc(C(C)(C)C)cc1 | 13µM | ? | ? | 10.3µM | -68.2 | ?
CCCCCOc1ccc(C(=O)N(Cc2ccco2)C2CCS(=O)(=O)C2)cc1 (stereo unspecified) | ? | 0 | ? | ? | 0 | 0
N#C/C(=C\c1cn(CCOc2ccccc2)c2ccccc12)C(=O)NCC1CCCO1 (stereo unspecified) | ? | 0 | ? | ? | ? | 0
Cc1csc(=O)n1CCC(=O)OCC(=O)Nc1cc([N+](=O)[O-])ccc1Cl | 0 | 0 | ? | 0 | 0 | 0
CC1=C(C(=O)N2CCOCC2)CC(CC(=O)NCC2CCCCC2)C(=O)N1Cc1ccc(C(C)(C)C)cc1 (stereo unspecified) | 18µM | ? | - | ? | -53 | ?
CC(C)NC(=O)Nc1ccc2c(c1)C(=O)N([C@H](C)CO)C[C@H](C)[C@@H](CN(C)S(=O)(=O)c1ccc(F)cc1)O2 | 0 | 0 | ? | 0 | 0 | 0
COc1ccc(NC(=O)N(C)[C@H]2C[C@H]3c4[nH]c5ccc(-c6cccc(C)c6)cc5c4CCN3C[C@H]2[C@H](C)O)cc1 | ? | 23.1µM | - | 16.4µM | 0 | ?
Cc1occc1C(=O)N1CCN(C(c2ccccc2)c2ccccc2)CC1 | ? | 0 | 0 | ? | 0 | 0
N/C(=N\OC(=O)c1cc(-c2ccccc2)nc2ccccc12)c1ccc(Cl)cc1 | ? | 0 | 0 | ? | 0 | 0
C[C@@H](CN1CCC(Cc2ccccc2)CC1)[C@@H](O)c1ccc(O)cc1 | 23µM | 0 | 0 | 7.3µM! | 0 | 0
CC1(C)O[C@@H]2[C@@H](CO[C@@]3(COS(N)(=O)=O)OC(C)(C)O[C@@H]23)O1 | 0 | - | - | 0 | - | -
Cc1ccc(C2CCN(C(=S)Nc3cccc(C)c3)C2)cc1 (stereo unspecified) | ? | 0 | 0 | 18µM | 0 | 0
C[C@@H]1CN([C@@H](C)CO)C(=O)c2cccc(NC(=O)C3CCCCC3)c2O[C@@H]1CN(C)Cc1ccc(Cl)c(Cl)c1 | 10µM | ? | ? | 21µM | -90 | ?
Cc1cccc(Nc2nnc(-c3ccc(C)c(S(=O)(=O)N4CCOCC4)c3)c3ccccc23)c1 | 16µM | - | - | 6.5µM | - | -
Cc1cccc(NC(=O)CSc2nc(-c3ccccc3)cn2-c2ccccc2)c1C | ? | - | - | 23µM | - | -
CN(CC(=O)Nc1ccccc1Cl)CC(=O)Nc1cccc2ccccc12 | ? | 0 | ? | ? | 0 | 0
NC(N)=NN=Cc1ccnc2ccccc12 | 15µM | 0 | - | ? | -104 | 0
O=S1(=O)CCN(Cc2cccnc2)CC1 | 0 | 0 | - | 0 | 0 | 0
O=C(N/N=C/C=C\c1ccccc1)c1cnccn1 | 0 | 0 | ? | 0 | 0 | 0
COc1cccc(CCNC(=O)c2c(O)nc3ccccn3c2=O)c1 | 23µM | - | - | 21µM | - | -
Cc1oc(-c2cccc(Cl)c2)nc1CN1CCCC(C(=O)NCc2ccc(F)cc2)C1 (stereo unspecified) | 5.8µM | - | - | 5.8µM | - | -
SMILES | TDP1 cell CPT | HT1080NT lethal | ELG1 repair inh | TDP1 cell noCPT | IL1B secr inh | HT1080 IDH1KD tx
CCCn1c(CCCNC(=O)c2ccccc2OC)nc2ccccc21 | ? | - | - | 18.4µM | - | -
COc1ccc(C2=C(C)C(=O)N(Cc3ccc(C(=O)Nc4ccc(F)cc4C)cc3)S2(=O)=O)cc1 | 3.3µM | - | - | 3.7µM | - | -
Cc1cc(-c2cccc(Br)c2)c(C#N)c(N)n1 | 0 | 0 | 0 | 0 | 0 | 0
O=C(COc1ccccc1)Nc1ccccc1N1CCN(c2ccc(F)cc2)CC1 | ? | 0 | 0 | ? | 0 | 0
CCCCNC(=S)N(C)/N=C/c1ccc(OCC(=O)Nc2c(C)cc(C)cc2C)c(OC)c1 | 13µM | 0 | ? | 8.2µM | 0 | ?
COc1ccc(-c2noc(COc3ccccc3OC)n2)cc1OC | 16.4µM | 0 | 0 | ? | 0 | 0
COc1ccc(N2CCN(S(=O)(=O)CCNC(=O)c3c(F)cccc3Cl)CC2)cc1 | 0 | - | - | 0 | - | -
CCc1ccc(CN2CCN(C(=O)c3ccco3)CC2)cc1 | ? | 0 | 0 | 0 | ? | 0
